Assay results published in PubChem BioAssay (NCI).
Several values for one entry are separate records, joined by “and”; a condition that tells them apart may be missing. Equal entries are not always repeated. This is part of a sample that, as a whole, favours compounds with a hit. Of some 79,000 tested, about 15% had one in any assay. Where a structure was tested more than once in an assay, its records may differ in their call. Activity calls are given as the source filed them. Rule as the data show it: active = growth inhibition above about 70%; inactive = the rest.

Assay: NCI Yeast Anticancer Drug Screen. Data for the mec2-1 strain (AID 157)
Conditions: S. cerevisiae mec2-1 strain, at 5.0 µM (retest, dose inferred, filed as 0.5), stronger effect = higher value
Outline: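 Readout is yeast growth inhibition, normalised to vehicle-treated controls, in the mec2-1 strain exposed to compound.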

**Q.** With O=C1C(CN2CCCCC2)CCCC1CN1CCCCC1 (stereo not drawn) as the molecule, how does the growth inhibition read?
**A.** The growth inhibition was 2% (inactive).

**Q.** With NC(=O)c1cc(Br)cc(Br)c1O as the molecule, how does the growth inhibition read?
**A.** The growth inhibition was -13% (inactive).

**Q.** With CN(C)c1ccc(/C=C/c2ccc3ccccc3[n+]2C)cc1 as the molecule, how does the growth inhibition read?
**A.** The growth inhibition was 3% (inactive).

**Q.** With C1=C(CN2CCCCC2)COc2ccccc21 as the molecule, how does the growth inhibition read?
**A.** Its growth inhibition is 1% (inactive).

**Q.** For O=C1Nc2ccccc2C1(O)C/C(=N/O)c1ccc2ccccc2c1 (stereo not drawn), which growth inhibition is on record?
**A.** Its growth inhibition is 27% (inactive).

**Q.** For CC(C)(S)C(N)C(=O)O (stereo not drawn), which growth inhibition is on record?
**A.** The growth inhibition was 1% (inactive).

**Q.** With COC(=O)[C@@H](NS(=O)(=O)CC12CCC(CC1)C2(C)C)C(C)(C)C as the molecule, how does the growth inhibition read?
**A.** Its growth inhibition is 1% (inactive).

**Q.** For CN(CCN1C(=O)c2cccc3cccc(c23)C1=O)CCN1C(=O)c2cccc3cccc(c23)C1=O, which growth inhibition is on record?
**A.** The growth inhibition was 20% (inactive).

**Q.** Which growth inhibition does the source give for CN(C)CCCN=c1c2ccccc2n(O)c2cccc([N+](=O)[O-])c12 here?
**A.** Its growth inhibition is 23% (inactive).

**Q.** Which growth inhibition does the source give for O=C(/C=C/c1ccc(Cl)cc1)NC1C=Nc2ccc([N+](=O)[O-])cc2NC1=O (stereo not drawn) here?
**A.** Its growth inhibition is -27% (inactive).

**Q.** For O=C(CC(=O)CC(O)(c1ccccc1)c1ccccc1)CC(=O)c1ccccc1, which growth inhibition is on record?
**A.** Its growth inhibition is -10% (inactive).

**Q.** For O=C(c1ccc(Cl)cc1)C(O)c1ccc(Cl)cc1 (stereo not drawn), which growth inhibition is on record?
**A.** The growth inhibition was -9% (inactive) and -3% (inactive).

**Q.** With COc1ccc2c(c1)C(Cc1ccc(Oc3ccc(CC4c5cc(OC)ccc5CC[N+]4(C)C)cc3)cc1)[N+](C)(C)CC2 (stereo not drawn) as the molecule, how does the growth inhibition read?
**A.** Its growth inhibition is -6% (inactive).

**Q.** For O=C(NO)c1cccnc1, which growth inhibition is on record?
**A.** Its growth inhibition is 2% (inactive).

**Q.** Which growth inhibition does the source give for Oc1c(Cl)c(Cl)c(Cl)c2ccccc12 here?
**A.** Its growth inhibition is 79% (active).

**Q.** For CSC1SCC2C(=O)N(C)C(C(C)C)C(=O)OCC(NC(=O)c3cnc4ccccc4n3)C(=O)NC(C)C(=O)N(C)C1C(=O)N(C)C(C(C)C)C(=O)OCC(NC(=O)c1cnc3ccccc3n1)C(=O)NC(C)C(=O)N2C (stereo not drawn), which growth inhibition is on record?
**A.** The growth inhibition was 4% (inactive) and 99% (active).

**Q.** Which growth inhibition does the source give for O=C(O)C1(Cc2ccccc2)Cc2cc3c(cc2C1)CCC3 here?
**A.** The growth inhibition was -4% (inactive).

**Q.** With CC1=C(C(=O)Nc2c(C)cccc2C)C(c2ccc3c(c2)OCO3)C(C(=O)Nc2c(C)cccc2C)=C(C)N1 as the molecule, how does the growth inhibition read?
**A.** Its growth inhibition is 19% (inactive).

**Q.** For COc1cc2c(c3c1/c(=N/N(C)C)c1ccccc1n3C)C=CC(C)(C)O2, which growth inhibition is on record?
**A.** The growth inhibition was 24% (inactive).

**Q.** Which growth inhibition does the source give for CC(=O)Nc1nc(N)c2ncn(C3OC(C(O)CO)C(O)C3O)c2n1 (stereo not drawn) here?
**A.** The growth inhibition was 0% (inactive).

**Q.** For CC(C)(Cc1nocc1C(C)(C)CC#N)c1cc(CC(C)(C)C2(C)OCCO2)no1, which growth inhibition is on record?
**A.** Its growth inhibition is 0% (inactive).

**Q.** Which growth inhibition does the source give for CCOC(=O)c1c[nH]c2c(ccc3cccnc32)c1=O here?
**A.** Its growth inhibition is 7% (inactive) and -15% (inactive).

**Q.** For Cc1ncc(C[n+]2cccc(CCO)c2C)c(N)n1, which growth inhibition is on record?
**A.** The growth inhibition was 19% (inactive) and 11% (inactive).

**Q.** For Clc1ccc2c(c1)[nH]c1c2nc2ccccn21, which growth inhibition is on record?
**A.** The growth inhibition was 19% (inactive).

**Q.** Which growth inhibition does the source give for O=C(O)c1ccccc1C(=O)O here?
**A.** Its growth inhibition is -3% (inactive).

**Q.** Which growth inhibition does the source give for COC1/C=C/OC2(C)Oc3c(C)c(O)c4c(c3C2=O)C(=O)C=C(NC(=O)/C(C)=C\C=C\C(C)C2OC(C)(C)OC(C2C)C(C)C(OC(C)=O)C1C)C4=O (stereo not drawn) here?
**A.** The growth inhibition was 30% (inactive).

**Q.** For CCN(CC)CCCn1c2cc(=O)c(=O)cc-2[nH]c2cc(C)ccc21, which growth inhibition is on record?
**A.** The growth inhibition was 2% (inactive).

**Q.** For O=[N+]([O-])c1ccc(N/N=C/CC(O)(C(F)(F)F)C(F)(F)F)c([N+](=O)[O-])c1, which growth inhibition is on record?
**A.** Its growth inhibition is -1% (inactive).

**Q.** With OCc1ccccc1C(c1ccccc1)c1ccccc1 as the molecule, how does the growth inhibition read?
**A.** The growth inhibition was 9% (inactive).

**Q.** For COc1ccc2[nH]c3c(C)c4ccncc4c(C)c3c2c1, which growth inhibition is on record?
**A.** The growth inhibition was 40% (inactive).

**Q.** With CC(C)CCC[C@@H](C)[C@H]1CC[C@H]2[C@@H]3CC=C4N5CCCN=C5CC[C@]4(C)[C@H]3CC[C@]12C as the molecule, how does the growth inhibition read?
**A.** The growth inhibition was -20% (inactive).

**Q.** For CC(C)CCCC(C)C1CCC2C3CC=C4CC([n+]5cccc6ccccc65)CCC4(C)C3CCC12C (stereo not drawn), which growth inhibition is on record?
**A.** The growth inhibition was 11% (inactive).

**Q.** Which growth inhibition does the source give for O=C1/C(=C/c2ccc(Cl)cc2)CNC/C1=C\c1ccc(Cl)cc1 here?
**A.** Its growth inhibition is 76% (active) and 48% (inactive).

**Q.** For CCn1c2ccccc2c2ccc(N=Cc3ccc(N(C)C)cc3)cc21, which growth inhibition is on record?
**A.** The growth inhibition was -1% (inactive).

**Q.** With O=C1NC(=O)c2cc([N+](=O)[O-])ccc21 as the molecule, how does the growth inhibition read?
**A.** Its growth inhibition is 0% (inactive).

**Q.** With O=c1[nH]c(SCc2c(Cl)c(Cl)c(Cl)c(Cl)c2Cl)nc(=S)[nH]1 as the molecule, how does the growth inhibition read?
**A.** The growth inhibition was 10% (inactive).

**Q.** With Cn1c2nc3ccccc3c-2cc2ccccc21 as the molecule, how does the growth inhibition read?
**A.** Its growth inhibition is 27% (inactive).

**Q.** With O=Cc1cc(Br)ccc1O as the molecule, how does the growth inhibition read?
**A.** Its growth inhibition is 7% (inactive) and 4% (inactive).
